The results in this text go back to PubChem BioAssay AID1029 (Sanford-Burnham Center for Chemical Genomics, 2008).

The term inhibition denotes the relative decrease from the control value, in per cent.

The campaign covered roughly 110,000 compounds. About 80 (0.07%) were called active. For the sample, actives were picked, then their nearest neighbours and some compounds at random. A number with no mark means an inactive call.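 How the source made its calls: active means inhibition above the mean of the plate negative controls plus 5 SD (cut at about 13% in these data); inactive means the rest.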

This assay is described as follows: inhibitors of macrophage phagocytosis, primary screen, imaging, J774A.1 cells, IgG beads (AID 1029).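 Further: phagocytic index as fraction of beads internalized from green versus red external bead signal; plate controls were DMSO negative control for no effect and cytochalasin-D positive control for full effect.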 To be noted: J774A.1 macrophage IgG-bead phagocytosis, at 5 µM, stronger effect = higher value.
With `CCOC(=O)C(O)(c1ccc(N)c(OC)c1)C(F)(F)F` (centres undefined), the inhibition was -1.1%.

`CCOC(=O)C(O)(c1ccc(NC(=O)c2ccco2)c(OC)c1)C(F)(F)F` (centres undefined): the inhibition was 2.8%.

As for `CN(C)C(=O)Oc1ccc(OCc2cccc[n+]2C)cc1`, the inhibition was -2.17%.

Regarding `O=c1[nH]c(=S)n(C2CC2)c(O)c1/C=N/N1CCOCC1`, the inhibition is -3.16%.
